Results from PubChem BioAssay AID2314 (National Center for Advancing Translational Sciences (NCATS), 2010).
Several values for one entry are separate records, joined by “and”; a condition that tells them apart may be missing. Equal entries are not always repeated. In all, about 300,000 compounds went through this assay and about 37,000 (12%) were called active. Only a selection was taken, and actives are over-represented in it overall. Values without a mark were called inactive. Rule as the data show it: active = max response mostly above about 13% (no sharp cut-off); inactive = mostly below about 14%.

Assay: Cycloheximide Counterscreen for Small Molecule Inhibitors of Shiga Toxin; also: read at 38.3 µM for the half of the compounds with a filed dose; 0% is about no effect
Conditions: cell reporter, cycloheximide protein synthesis inhibition counterscreen; stronger effect = higher value

| Compound | max response |
| --- | --- |
| Cc1cccc(NC(=O)C(C)SCc2ccccc2)c1 (stereo not drawn) | 21.6% (active) |
| C=CCN1C=C2C(=O)C(C)(OC(=O)CCc3ccccc3)C(=O)C=C2C=C1c1ccc(C#N)cc1 (stereo not drawn) | -1.82% |
| CC(C)=CCN1CCN(Cc2cc3ccccc3[nH]2)CC1CCO (stereo not drawn) | -3.61% |
| CCOC(=O)C1(CCOc2ccccc2)CCN(C(=O)c2cncs2)CC1 | 1.41% |
| COc1cc(N=Cc2c(O)[nH]c3ccccc23)cc(OC)c1OC | 6.65% |
| COc1ccc(/C=C(\C#N)c2c[nH]c3ccccc23)cc1 | 47.7% (active) |
| N/C(=N\OC(=O)c1ccc([N+](=O)[O-])cc1)c1ccccn1 | 42.7% (active) |
| CCC(C(=O)OC)n1cnc2scc(-c3ccc(C)cc3)c2c1=O (stereo not drawn) | 0.506% |
| O=C(CSc1cccc[n+]1[O-])c1ccc(Cl)cc1 | 16.8% (active) |
| CC(=O)Nc1ccc(C(=O)/C=C/c2ccc[nH]2)cc1 | 49.8% (active) |
| COc1ccc2[nH]c(C(=O)N3CCN(C)CC3)c(C)c2c1 | 7.26% |
| Cc1cc(NC(=O)[C@H](C)NC(=O)c2ccco2)ccc1Br | -2.49% |
| Cc1nn(Cc2ccccc2)c(C)c1NS(=O)(=O)c1ccccc1 | 5.29% |
| Cc1ccc(NC(=O)CC2S/C(=N/N=C3\CCCc4ccccc43)NC2=O)cc1 (stereo not drawn) | -4.9% |
| CCOc1ccccc1NC(=O)Cn1ncc2ccc([N+](=O)[O-])cc21 | 8.74% |
| Cc1ccc2cc(C)c(N3CCC(C)CC3)nc2c1 | 23.2% (active) |
| COc1cccc2sc(NNC(=O)c3nc4ccccc4s3)nc12 | 12.4% |
| O=C(CSc1nc2ncccc2[nH]1)Nc1ccc2c(c1)OCCO2 | 25.8% (active) |
| COc1ccc(C(CC(=O)N2CCN(c3ccccc3)CC2)c2c(O)cc(OC)cc2OC)cc1 (stereo not drawn) | -2.39% and 0.819% |
| CC(=O)Nc1ccc(NC(=O)C2CCCN(S(=O)(=O)c3ccc(Cl)cc3)C2)cc1 (stereo not drawn) | -5.06% |
| O=S(=O)(c1cccc2nonc12)N1CCN(c2cccc(Cl)c2)CC1 | 0.53% |
| Cc1nc2ccc(C(=O)N(C)CC3CCCN(CCc4ccc(Cl)cc4)C3)cc2[nH]1 (stereo not drawn) | -2.66% |
| COc1ccc(/C=C2\CCCC3C2=NN(C(=O)c2scnc2C)C3c2ccc(OC)cc2)cc1 (stereo not drawn) | 11.8% |
| CCc1cc2cc(OC)ccc2nc1SCC(=O)Nc1cc(OC)c(OC)cc1C(=O)O | -1.72% |
| CC(C)c1cc(NCc2ccccn2)n2c(nc3ccccc32)c1C#N | 9.39% |

| Compound | max response |
| --- | --- |
| Cc1nnc(-c2ccc(Oc3ccc(C)c(C)c3)c([N+](=O)[O-])c2)o1 | 4.56% |
| CC(Cc1cccs1)N(Cc1ccc(Cl)cc1)C(=O)c1ccncc1 (stereo not drawn) | -4.21% |
| O=C(/C=C/c1ccco1)NC(=S)N1CCCCC1 | 25.7% (active) |
| O=C(NCc1ccccc1Cl)C1CCN(S(=O)(=O)c2cccc3nonc23)CC1 | 7.56% |
| COc1ccccc1OCC(=O)Nc1c2c(nn1-c1ccc(F)cc1)CS(=O)(=O)C2 | -3.21% |
| CC(=O)N1Cc2ccccc2CC1C(=O)O (stereo not drawn) | -1.38% |
| CN(c1cccc(NC(=O)c2ccc(CN3CCc4ccccc4C3)cc2)c1)S(C)(=O)=O | -1.55% |
| CCOc1cc(CN2CCCC(CO)(Cc3ccc(F)cc3F)C2)ccc1OC (stereo not drawn) | -0.883% |
| CCOC(=O)CC1(NC(=O)c2cc(COc3cncc(Cl)c3)on2)CCCCC1 | 11.2% (active) |
| Cc1ccc(NNC(=O)c2cccs2)cc1Cl | 9.69% |
| O=C(Nc1n[nH]c(C(F)(F)F)n1)c1cccs1 | -2.4% |
| CCn1c(SC)nc(O)c(C(c2ccc(OC)c(O)c2)c2c(O)nc(SC)n(CC)c2=O)c1=O | 18.8% |
| CCN1C(=O)/C(=C2\SC(N3CCCCC3)=NC2=O)c2ccccc21 | 18.4% (active) |
| CN(Cc1ccc(F)cc1)C(=O)COc1ccc2ccccc2c1 | 20.1% |
| Cc1scc(C(=O)NNC(=S)NCC(C)C)c1C | -0.894% |
| COc1ccc(-c2cc3nc(C)c(CCC(=O)NC(C)CCc4ccco4)c(C)n3n2)c(OC)c1 (stereo not drawn) | 8.95% |
| CN(C)S(=O)(=O)N1CCC(Oc2cccc(C(=O)NCCCC3CCCC3)c2)CC1 | 52.4% (active) |
| CCc1ccc(C2C(C#N)=C(N)N(N3CCOCC3)C3=C2C(=O)CC(C)(C)C3)s1 (stereo not drawn) | -4.64% |
| CSc1ncccc1C(=O)OCc1ccc(Br)cc1 | 36.2% (active) |
| O=C(CSc1nnc(-c2ccncc2)o1)NCc1ccc(Cl)cc1 | -4.87% |
| O=S(=O)(c1cnccc1N1CCN(/N=C/c2ccc(Br)cc2)CC1)N1CCCCC1 | -0.626% |
| S=C(Nc1ccc2c(c1)OCO2)N1CCCC1 | 25.6% (active) |
| Cc1cc(C)n(-c2ccc(NC(=O)C3CCCCN3C(=O)c3cccs3)cc2)n1 (stereo not drawn) | 7.2% |
| O=C(Nc1ccc(Br)cc1F)C1CC(=O)N(C2CCCCC2)C1 (stereo not drawn) | -2.46% |
| COc1cc(NC(=O)CCS(=O)(=O)c2ccc3c(c2)oc(=O)n3C)cc(OC)c1 | -9.36% |

| Compound | max response |
| --- | --- |
| Cc1c(-c2ccccc2)cn2c1-c1ccc(C)n1CC2 | -3.8% |
| CCOC(=O)N1CCN(Cc2nc(Cc3cccc(C(F)(F)F)c3)no2)CC1 | 9.29% |
| Cc1cc(N2CCN(c3ccc(F)cc3)CC2)n2ncnc2n1 | 1.63% |
| CCN(CC)C(=O)CN(c1cccc(OC)c1)S(=O)(=O)c1ccc(C)cc1 | 1.38% |
| CSc1cccc(NC(=S)N(C(C)C)C(C)c2ccccn2)c1 (stereo not drawn) | 9.01% |
| COc1ccc(C(=O)Nc2ccc(CN3CCOCC3)cc2)cc1 | 21.3% |
| Cc1ccc(-c2nc(-c3cccnc3)sc2CC(=O)Nc2ccc(C)c(Cl)c2)cc1 | 8.82% |
| CCOC(=O)/C(C#N)=C/c1ccc(OCC(=O)Nc2ccccc2)c(OC)c1 | 22.6% (active) |
| COc1cc(/C=N/NC(=O)c2ccc(N3CCCC3=O)cc2)ccc1O | 36% (active) |
| O=c1[nH]c(N2CCOCC2)nc2ccccc12 | -4.42% |
| CCc1nn(CCCC(=O)NC(C)c2ccccc2)c(=O)c2cc3occc3n12 (stereo not drawn) | 10.1% |
| O=C(Nc1ccnc(-c2ccncc2)n1)c1cccs1 | -2.6% |
| O=C(N/N=C/c1cccc([N+](=O)[O-])c1)C1CC(=O)N(c2ccc(Br)cc2)C1 (stereo not drawn) | 0.637% |
| Cc1csc(NC(=S)Nc2cccc(Cl)c2)n1 | 41.1% (active) |
| Cc1ccc(C(=O)Oc2ccc(C(=S)N3CCOCC3)cc2)cc1 | -3.19% |
| CCOC(=O)C1=C(c2ccccc2)NC(=O)NC1c1cc(OC)c(OC)cc1OC (stereo not drawn) | 1.07% |
| COc1ccc(CCOC(=O)CNC(=O)c2ccc(Cl)cc2Cl)cc1 | 7.31% |
| COc1ccc(NC(=O)c2cnc(NS(=O)(=O)c3ccccc3)nc2)cc1 | -2.55% |
| Cc1ccc(-c2noc(CSc3nnc(-c4ccncc4)n3-c3ccc(F)cc3)n2)cc1 | 0.685% |
| COc1ccc(-c2noc(COc3ccc(Cl)c(C)c3)n2)cc1 | 8.61% |
| COc1ccc(-n2nc(C(=O)NCC(=O)N3CCCCCC3)c3ccccc3c2=O)cc1Cl | 1.06% |
| O=S(=O)(NCC1OCCc2ccccc21)c1ccccc1 (stereo not drawn) | 1.35% |
| COc1ccc(NC(=O)c2cc([N+](=O)[O-])ccc2NC(=O)CNC2CCCCC2C)c(OC)c1 (stereo not drawn) | -4.84% |
| Cc1ccc(OCC(=O)Nc2ccc3oc(=O)ccc3c2)cc1C | -4.02% |
| CCn1ccnc1CN(C)C(=O)c1ccc2nc(Cc3ccc(OC)cc3)oc2c1 | -0.601% |

| Compound | max response |
| --- | --- |
| O=C(c1ccco1)N1CCN(C(=O)c2cc(-c3ccccc3F)no2)CC1 | 24.9% (active) |
| CN(C)/C(CN1CCCCC1)=C1\N=C(c2ccccc2)OC1=O | -3.11% |
| Cc1c(CN2CCC(n3nccc3NC(=O)CCc3ccccc3)CC2)cnn1C | 0.463% |
| Cc1sc(NC(=O)C2C3CCC(O3)C2C(=O)O)c(C(=O)OC(C)C)c1-c1ccc(Cl)cc1 (stereo not drawn) | -2.64% |
| CC1=C(C)C(=O)OC(C(C)C2CCC3C4CC=C5CC(OC6OC(COC7OC(CO)C(O)C(O)C7O)C(O)C(O)C6O)CC(O)C5(C)C4CCC23C)C1 (stereo not drawn) | 7.38% |
| Cc1cc(C)c(NC(=O)CN2CCCCCC2)c(C)c1 | 34.2% (active) |
| CN1/C(=C\C(=O)c2cccnc2Cl)C(C)(C)c2ccccc21 | 17.7% (active) |
| COc1cccc(C(=O)Nc2ccc(NC(=O)c3ccco3)cn2)c1 | 55.5% (active) |
| CCOC(=O)c1cccc(NS(=O)(=O)c2c(C(=O)N3CCCCCC3)c(C)n(C)c2C)c1 | 1.94% |
| CC(C)(C)N(Cc1ccccc1)C(=O)COC(=O)CCc1c[nH]c2ccccc12 | -0.22% |
| O=C(COc1cccc2ccccc12)Nc1cc(S(=O)(=O)N2CCOCC2)ccc1N1CCOCC1 | 7.56% |
| CCSc1ccccc1C(=O)Nc1ccc2c(c1)OCO2 | 21.7% (active) |
| COc1cc(OC)cc(C(=O)NC2CCN(C(=O)N3c4ccccc4Sc4ccccc43)CC2)c1 | 9.65% |
| Cc1ccc(-n2c(SCC(=O)N/N=C/C=C/c3ccccc3[N+](=O)[O-])nc3ccccc3c2=O)cc1 | -7.24% |
| CSCc1nnc(NC(=O)c2ccc(S(=O)(=O)N3CCCCC3C)cc2)o1 (stereo not drawn) | -2.84% |
| CC1C(=O)Nc2ccc(S(=O)(=O)N3CCN(c4ccccc4F)CC3)cc2NC1=O (stereo not drawn) | -4.25% |
| O=C(N/C(=C\c1ccc(F)cc1)C(=O)N1CCCCCC1)c1ccccc1 | -2.25% |
| COC(=O)C1CCCCN1C(=O)c1ccc(OC2CCN(C(C)=O)CC2)c(OC)c1 (stereo not drawn) | -4.09% |
| CCCc1ccc(OCCNC(=O)c2ccco2)cc1 | 37.4% (active) |
| Cc1cc(=O)oc2c3c(cc(OCC(=O)NCCC(=O)N[C@@H](C)C(=O)O)c12)OC(C)(C)CC3 | -1.18% |
| CCn1cc(C(=O)NCCO)c(=O)c2cc(F)c(N3CCN(C)CC3)cc21 | 1.78% |
| COc1ccc(C[C@H]2CN3C(=NC[C@H]3C)N2CCNC(=O)CCC2CCCCC2)cc1 | 5.31% |
| CC(Oc1ccc(F)cc1)C(=O)N1CCN(c2ncccn2)CC1 (stereo not drawn) | -2.63% |
